Among all 5,500 compounds or so, about 2,000 (36%) were called active. Not shown: some 18% with an inconclusive outcome. The list shows a part of the results. A number with no mark means an inactive call. Cut-off read from the data, not from the text of the source: active = normalized growth mostly below about 0.91 (no sharp cut-off); inconclusive = no clear call, values can overlap the other calls; inactive = mostly above about 0.92.
Test: chemical genetic growth profiling, strain panel (AID 1159580);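 note: tested at 20 µM; growth read once vehicle control cultures reached saturation at 30 °C; 1 = growth at the plate median or of vehicle wells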
Conditions: S. cerevisiae deletion strains, growth OD

O=C(c1cccs1)N(Cc1cccnc1)Cc1ccc(Cl)cc1Cl
normalized growth (locus YAR019C, strain CDC15, stronger effect = lower value): 0.979
normalized growth (locus YBL105C, strain PKC1, stronger effect = lower value): 0.966
normalized growth (locus YBR135W, strain CKS1, stronger effect = lower value): 0.961
normalized growth (locus YBR136W, strain MEC1, stronger effect = lower value): 0.955
normalized growth (locus YBR160W, strain CDC28, stronger effect = lower value): 0.964
normalized growth (locus YDL017W, strain CDC7, stronger effect = lower value): 0.968
normalized growth (locus YDL028C, strain MPS1, stronger effect = lower value): 0.961
normalized growth (locus YDL101C, strain DUN1, stronger effect = lower value): 0.97
normalized growth (locus YDL108W, strain KIN28, stronger effect = lower value): 0.96
normalized growth (locus YDL132W, strain cdc53, stronger effect = lower value): 0.96
normalized growth (locus YDL214C, strain PRR2, stronger effect = lower value): 0.94
normalized growth (locus YDR052C, strain DBF4, stronger effect = lower value): 0.96
normalized growth (locus YDR054C, strain cdc34, stronger effect = lower value): 0.968
normalized growth (locus YDR226W, strain ADK1, stronger effect = lower value): 0.96
normalized growth (locus YDR477W, strain SNF1, stronger effect = lower value): 0.934
normalized growth (locus YER123W, strain YCK3, stronger effect = lower value): 0.887
normalized growth (locus YER133W, strain GLC7, stronger effect = lower value): 0.946
normalized growth (locus YFL009W, strain cdc4, stronger effect = lower value): 0.96
normalized growth (locus YFL029C, strain CAK1, stronger effect = lower value): 0.97
normalized growth (locus YFR003C, strain YPI1, stronger effect = lower value): 0.966
normalized growth (locus YFR019W, strain FAB1, stronger effect = lower value): 0.918
normalized growth (locus YFR028C, strain CDC14, stronger effect = lower value): 0.965
normalized growth (locus YGR040W, strain KSS1, stronger effect = lower value): 0.92
normalized growth (locus YGR052W, strain FMP48, stronger effect = lower value): 1.01
normalized growth (locus YGR092W, strain DBF2, stronger effect = lower value): 0.984
normalized growth (locus YHR030C, strain SLT2, stronger effect = lower value): 1.22 [resistant] (active)
normalized growth (locus YHR079C, strain IRE1, stronger effect = lower value): 1.21
normalized growth (locus YHR082C, strain KSP1, stronger effect = lower value): 1.07
normalized growth (locus YHR205W, strain SCH9, stronger effect = lower value): 0.971
normalized growth (locus YIL147C, strain SLN1, stronger effect = lower value): 0.964
normalized growth (locus YJL095W, strain BCK1, stronger effect = lower value): 1.04
normalized growth (locus YJL128C, strain PBS2, stronger effect = lower value): 0.939
normalized growth (locus YJL157C, strain FAR1, stronger effect = lower value): 0.95
normalized growth (locus YJR016C, strain ILV3, stronger effect = lower value): 0.971
normalized growth (locus YJR066W, strain TOR1 (second series), stronger effect = lower value): 0.941
normalized growth (locus YJR066W, strain TOR1, stronger effect = lower value): 1.1
normalized growth (locus YKL048C, strain ELM1, stronger effect = lower value): 0.963
normalized growth (locus YKL067W, strain YNK1, stronger effect = lower value): 0.938
normalized growth (locus YKL101W, strain HSL1, stronger effect = lower value): 0.929
normalized growth (locus YKL193C, strain SDS22, stronger effect = lower value): 0.969
normalized growth (locus YKL203C, strain TOR2, stronger effect = lower value): 1.02
normalized growth (locus YLR113W, strain HOG1, stronger effect = lower value): 1
normalized growth (locus YLR133W, strain CKI1, stronger effect = lower value): 0.945
normalized growth (locus YLR403W, strain SFP1, stronger effect = lower value): 0.965
normalized growth (locus YML070W, strain DAK1, stronger effect = lower value): 0.929
normalized growth (locus YMR001C, strain CDC5, stronger effect = lower value): 0.966
normalized growth (locus YMR205C, strain PFK2 (second series), stronger effect = lower value): 0.944
normalized growth (locus YMR277W, strain FCP1, stronger effect = lower value): 0.974
normalized growth (locus YNL006W, strain LST8, stronger effect = lower value): 0.967
normalized growth (locus YNL020C, strain ARK1, stronger effect = lower value): 0.947
normalized growth (locus YNL161W, strain CBK1, stronger effect = lower value): 0.968
normalized growth (locus YNL183C, strain NPR1, stronger effect = lower value): 1.04
normalized growth (locus YNL207W, strain RIO2, stronger effect = lower value): 0.969
normalized growth (locus YNL222W, strain SSU72, stronger effect = lower value): 0.957
normalized growth (locus YNL307C, strain MCK1 (second series), stronger effect = lower value): 0.955
normalized growth (locus YOL078W, strain AVO1, stronger effect = lower value): 0.962
normalized growth (locus YOL136C, strain PFK27, stronger effect = lower value): 0.906
normalized growth (locus YOR061W, strain CKA2, stronger effect = lower value): 0.929
normalized growth (locus YOR119C, strain RIO1, stronger effect = lower value): 0.978
normalized growth (locus YOR231W, strain MKK1, stronger effect = lower value): 0.997
normalized growth (locus YOR329C, strain SCD5, stronger effect = lower value): 0.972
normalized growth (locus YPL031C, strain PHO85, stronger effect = lower value): 0.927
normalized growth (locus YPL153C, strain RAD53, stronger effect = lower value): 0.937
normalized growth (locus YPL204W, strain HRR25, stronger effect = lower value): 0.902
normalized growth (locus YPL209C, strain IPL1, stronger effect = lower value): 0.969
normalized growth (locus YPL256C, strain CLN2, stronger effect = lower value): 1.15 [resistant] (active)
normalized growth (locus YPR025C, strain CCL1, stronger effect = lower value): 0.965
normalized growth (locus YPR106W, strain ISR1, stronger effect = lower value): 0.969
normalized growth (locus YPR111W, strain DBF20, stronger effect = lower value): 0.955
normalized growth (strain NNK1, stronger effect = lower value): 0.975
normalized growth (strain TSCII, stronger effect = lower value): 0.966

Reference: PubChem BioAssay AID1159580 (chemical genetic matrix, 2015)
